Data taken from ChEMBL document CHEMBL3433997, “St. Jude Leishmania screening dataset” (2016).

target: Glucose transporter (Leishmania mexicana) (UniProt O61059); assay: ST_JUDE_LEISH: Cytotoxicity at 2uM final concentration against transgenic Leishmania Mexicana promastigotes LmGT2 that are glucose transport deficient and complemented with the L. Mexicana glucose transporter 2. Activity is measured by DNA content using SYBR green in vitro; type: functional

Going from `O=C(/C=C/c1ccc(F)cc1)NC1CCC(CCN2CCc3ccc(-n4cccn4)cc3CC2)CC1` (centres undefined) to `COc1ccc(-c2csc(C(=O)NC3CCC(N4CCC(c5ccccc5C)CC4)CC3)c2)cc1` (centres undefined), the inhibition falls from 7.81% to 3.51%.

Compared with `CCCNC(=O)CN1CN(c2ccccc2)C2(CCN(C(=O)c3ccc(C(C)(C)C)cc3)CC2)C1=O`, `COc1cc2c(cc1NC(=O)CN1CCN(C(=O)c3ccco3)CC1)oc1ccccc12` is lower in inhibition: -0.87% for the first, -0.96% for the second.

Compared with `Cc1nnsc1C(=O)Nc1cccc(-c2cccc(-c3nc4cc(F)ccc4[nH]3)c2)c1`, `O=C(NC1CCN(Cc2ccccc2)CC1)c1ccc(-c2nc3cc(Cl)c(F)cc3[nH]2)cc1` is higher in inhibition: -2.12% for the first, 2.45% for the second.

Going from `c1cncc(CCNCc2cccc(-c3ccc(-c4nc5ccccc5[nH]4)s3)c2)c1` to `O=S(=O)(NCCN1CCCC1)c1cccc(-c2ccc(CNCc3ccsc3)cc2)c1`, the inhibition falls from 4.65% to 3.02%.

First: CC(C)(C)CCN1CCC(CNC(=O)c2cc(-c3cccc(C(F)(F)F)c3)cs2)C1 (centres undefined)
Second: CCCCCCCNC(=O)NCC1CCCN(CCCCCNC(=O)/C=C/c2ccc(Cl)c(Cl)c2)C1 (centres undefined)
The inhibition of the first is lower: -0.8% for the first, 2.15% for the second.

First: COc1ccc2nccc(N3CCCN(CCNS(=O)(=O)c4ccc5c(c4)NC(=O)CS5)CC3)c2n1
Second: Cc1ccc(N2CCN(C(=O)c3cccc(-c4cncc5nc(-c6ccco6)n(C)c45)c3)CC2)nc1
The inhibition of the first is lower: -0.73% for the first, 5.39% for the second.

Going from `CCCN(CCC)CCCOc1ccc(C(=O)c2c(-c3ccc(OCCCN(CCC)CCC)cc3)oc3ccc(Cl)cc23)cc1` to `CC(=O)Nc1ccc(Nc2cc(C)nc(Nc3ccc(NC(C)=O)cc3)n2)cc1`, the inhibition falls from 31.1% to 2.71%.
